Screens (PubChem)
Marburg entry inh: Marburg virus entry inhibition; Potency, µM (series often up to 37.8 µM), hits mostly inhibitors; Marburg virus pseudotyped entry inhibition, cell reporter; AID 540276; actives 1.8% (n = 300,000); calls by dose curve; tested in HEK293 cells
Vaccinia mCherry: inhibitors of vaccinia virus infection (mCherry reporter signal); Vaccinia virus mCherry reporter infection, fluorescence; Potency, µM (highest dose often 36.5 µM), actives largely listed as inhibitors; actives 0.63% (n = 310,000); calls by dose curve; tested in A549 cells; note: nearly all actives have a fitted effect of over 35% in size
Vaccinia Venus: vaccinia inhibition (Venus reporter). actives 0.46% (n = 330,000). AID 720580. Vaccinia virus Venus reporter expression, fluorescence. Potency, µM (top dose mostly 36.5 µM), hits mostly inhibitors; calls by dose curve; tested in A549 cells; note: nearly all actives have a fitted effect of over 30% in size
LASV entry inh: blocks Lassa virus binding to or entry into cells | actives 1.2% (n = 300,000) | AID 540256 | Lassa virus pseudotype entry inhibition, cell reporter | Potency, µM (doses to about 37.9 µM), actives largely listed as inhibitors; calls by dose curve; tested in HEK293 cells; note: nearly all actives have a fitted effect of over 50% in size
Each line names hits and unclear results; the compound was inactive in the other large screens; ! = not confirmed by another sample. A selection: hits, their analogues and other compounds. The true share with any hit is near 2.5%.

O=C(NCCC1=CCCCC1)c1ccc([N+](=O)[O-])cc1	Marburg entry inh inconclusive, LASV entry inh inconclusive
COc1cc(/C=N/Nc2snc(SC)c2C#N)cc(OC)c1OC	Marburg entry inh 1.58µM, Vaccinia Venus inconclusive, LASV entry inh 1.26µM (no result: Vaccinia mCherry)
Fc1cccc(Cc2noc(CN3CCCN(C4Cc5ccccc5C4)CC3)n2)c1	Marburg entry inh 11µM
C=CC[C@@H](CC(=O)N[C@H](CO)Cc1ccccc1)C(=O)N[C@@H](COC(=O)[C@H](CC=C)CC(=O)OC(C)(C)C)Cc1ccccc1	Vaccinia Venus inconclusive (no result: Marburg entry inh, LASV entry inh)
CCC1CN(C(=O)Nc2ccccc2F)c2cc(C)ccc2O1 (stereo not given)	none (no result: Marburg entry inh)
COc1cccc(/C=N/Nc2ccc([N+](=O)[O-])cc2)c1O	Marburg entry inh inconclusive, Vaccinia mCherry inconclusive
COc1ccc(NC(=O)Nc2cccc3ccccc23)cc1S(N)(=O)=O	LASV entry inh 4µM
Cc1ccc2[nH]c(=O)c(C3C(C#N)=C(N)Oc4c3ccc3cccnc43)cc2c1 (stereo not given)	Marburg entry inh inconclusive, Vaccinia mCherry 10µM, Vaccinia Venus inconclusive, LASV entry inh inconclusive
CCN(CC)CCOC(=O)c1cc(Cl)c(N)cc1OC	Marburg entry inh 13µM!, LASV entry inh inconclusive
O=C(COc1cccc(F)c1)Nc1nc(-c2ccccn2)cs1	Vaccinia mCherry 11.2µM, Vaccinia Venus inconclusive (no result: Marburg entry inh, LASV entry inh)
Cc1cc(-c2nc3cc(F)ccc3s2)ccc1N	Marburg entry inh 7.1µM, Vaccinia mCherry inconclusive, Vaccinia Venus inconclusive, LASV entry inh 2.2µM
NC(=S)N/N=C/c1ccc(-n2nncc2-c2ccc(Cl)cc2)cc1	Marburg entry inh inconclusive, Vaccinia mCherry 0.794µM, Vaccinia Venus 1.12µM, LASV entry inh 11.2µM
C=CC[C@@H]1C=CC(ON=C(C)CCC(=O)OC[C@H]2O[C@H](C#Cc3ccccc3)C=C[C@H]2Oc2ccc(C)cc2)[C@H](CO)O1 (stereo not given in full)	none (no result: Vaccinia mCherry, Vaccinia Venus, LASV entry inh)
Cn1cnc([N+](=O)[O-])c1S(=O)(=O)c1ccc(Cl)cc1	Marburg entry inh inconclusive, LASV entry inh 20µM
CCC(=O)NC(c1ccc(Cl)cc1Cl)c1ccc2cccnc2c1O (stereo not given)	Marburg entry inh 11.2µM, Vaccinia mCherry 2µM, Vaccinia Venus inconclusive, LASV entry inh inconclusive
COc1cc(N)c(N)cc1OC	none (no result: Marburg entry inh, LASV entry inh)
O=S(=O)(N[C@H]1C[C@@H](NS(=O)(=O)OCC(Cl)(Cl)Cl)C2CCCCC21)OCC(Cl)(Cl)Cl (stereo not given in full)	Vaccinia mCherry inconclusive, Vaccinia Venus 10µM (no result: Marburg entry inh, LASV entry inh)
Cc1ccc(S(=O)(=O)N2CCN(c3nc(Nc4ccccc4O)nc4ccccc34)CC2)cc1	none (no result: Marburg entry inh, LASV entry inh)
O=C(c1cccc(Cn2cccn2)c1)N1CCC(n2c(C3CCCO3)nc3cc(C(F)(F)F)ccc32)CC1 (stereo not given)	none (no result: Marburg entry inh, LASV entry inh)
Cc1ccccc1C(=O)Nc1ccc2nc(N3CCCCC3)cc(C)c2c1	Marburg entry inh inconclusive
Nc1cccc2cccnc12	Vaccinia mCherry inconclusive (no result: Marburg entry inh, LASV entry inh)
CCOC(=O)N1CCN(C(=O)CSc2nnc(-c3ccc(C)c(C)c3)o2)CC1	Vaccinia mCherry 10µM, Vaccinia Venus inconclusive (no result: Marburg entry inh, LASV entry inh)
CCN(Cc1ccccc1)c1ccc(/C=C/c2nccc3ccccc23)cc1	none (no result: Marburg entry inh, LASV entry inh)
CC1c2ccccc2N(S(=O)(=O)c2ccccc2)C1C (stereo not given)	Marburg entry inh 3.5µM, LASV entry inh inconclusive
O=C(Nc1nc2ccccc2s1)c1ccc(OCC2CCCO2)cc1 (stereo not given)	Marburg entry inh inconclusive, LASV entry inh 10µM
COc1ccc(-n2c(=S)[nH]c3cc(C(=O)Nc4ccccc4OC)ccc3c2=O)cc1	none (no result: Vaccinia mCherry, Vaccinia Venus)
COC(=O)C1=C(C)OC(N)=C(C#N)[C@H]1c1ccc(OC)c(OC)c1OC	none (no result: Vaccinia mCherry, Vaccinia Venus, LASV entry inh)
c1ccc(-c2nnc(SCc3nnc(-c4cccs4)o3)o2)cc1	Marburg entry inh inconclusive, Vaccinia Venus 7.08µM (no result: Vaccinia mCherry)
CC(=O)c1ccc(-c2nc3c4ccccc4ccn3c2C(C)=O)o1	Marburg entry inh 1µM, LASV entry inh 1.26µM
COc1ccc(C(=O)NCC(=O)OCC(=O)NCCC2=CCCCC2)cc1	none (no result: Vaccinia mCherry, Vaccinia Venus)
Cc1cccc(Nc2nc(N)c([N+](=O)[O-])c(N3CC(C)CC(C)C3)n2)c1 (stereo not given)	Marburg entry inh inconclusive, Vaccinia mCherry 20µM, Vaccinia Venus inconclusive, LASV entry inh inconclusive
COc1ccc(NC(=O)c2ccc3c(SCC(=O)O)c4c(nc3c2)CCCC4)c(OC)c1	none
N=c1c2c(n(Cc3cccc(Cl)c3)c3c1CCC3)CCCC2	Marburg entry inh inconclusive, Vaccinia Venus inconclusive, LASV entry inh inconclusive
O=S(=O)(c1ccccc1C(F)(F)F)N1CCN(c2nc(-c3cccs3)nc3ccccc23)CC1	none (no result: Marburg entry inh, LASV entry inh)
CCN1CCN(c2nc(Nc3ccc(C)c(C)c3)nc(N)c2[N+](=O)[O-])CC1	Marburg entry inh 16.4µM, Vaccinia mCherry inconclusive
CC(C)[C@H](N)C(=O)N[C@H]1CCC2C3CC=C4C[C@@H](O)CC[C@]4(C)C3CC[C@@]21C (stereo not given in full)	Vaccinia mCherry inconclusive, Vaccinia Venus 13µM (no result: Marburg entry inh, LASV entry inh)
CC1=CC[C@@H](C)O[C@@]2(C1)C(=O)Nc1ccccc12	none (no result: Vaccinia mCherry, Vaccinia Venus, LASV entry inh)
CC(=O)Nc1ccc(NC(=O)/C=C/c2ccc3c(c2)OCO3)cc1	none
NC(=O)c1cc(-c2ccccc2)sc1NC(=O)CN1CCCCC1	Marburg entry inh 6.31µM, Vaccinia Venus inconclusive, LASV entry inh inconclusive
COCc1ccc(C(=O)Nc2cccc(S(=O)(=O)N(C)c3ccccc3)c2)cc1	Marburg entry inh inconclusive, LASV entry inh inconclusive
C[C@@H](C(=O)Nc1ccc2ccccc2c1)[C@H]1C[C@]1(C)[C@H](NS(=O)(=O)c1ccc(-c2ccccc2)cc1)c1ccccc1	Marburg entry inh 12µM
Cc1cc(N2CCN(C)CC2)nc2ccc(NC(=O)Nc3ccc(Cl)cc3)cc12	none (no result: Marburg entry inh)
CCCc1ccc(-c2ccc(/C=C/C(=O)O)cc2)nc1	Marburg entry inh 0.23µM, LASV entry inh 0.46µM
Cc1ccc(-c2c[n+](CC(=O)c3ccc(Br)cc3)c3n2CCCCC3)cc1	Marburg entry inh 10µM, LASV entry inh inconclusive
CCN1CCCC1CNC(=O)c1ccc(Sc2ccc(F)cc2)c([N+](=O)[O-])c1 (stereo not given)	Marburg entry inh 6.31µM (no result: LASV entry inh)
CN(C)CCOc1ccc(C(C)(C)c2ccccc2)cc1	Marburg entry inh inconclusive
Cc1ccc(C(=O)N/N=C/c2ccc([N+](=O)[O-])s2)cc1	Marburg entry inh 11µM, Vaccinia Venus inconclusive, LASV entry inh inconclusive
COc1cccc(CO[C@H]2C=C[C@@H](c3ccccc3)O[C@H]2CN=[N+]=[N-])c1	none (no result: Vaccinia mCherry, Vaccinia Venus, LASV entry inh)
Cc1nn(-c2ccccc2)c(C)c1C(=O)OCC(=O)c1c(N)n(CC(C)C)c(=O)n(C)c1=O	Marburg entry inh inconclusive, LASV entry inh 6.5µM (no result: Vaccinia mCherry, Vaccinia Venus)
CCC(C)c1ccccc1NC(=O)COC(=O)c1ccc2[nH]c3c(c2c1)CCCC3 (stereo not given)	Marburg entry inh 2.2µM, Vaccinia mCherry inconclusive, Vaccinia Venus inconclusive, LASV entry inh inconclusive
O=C(Nc1nc(-c2ccccn2)cs1)c1ccc2c(c1)OCCO2	Vaccinia mCherry 11.2µM, Vaccinia Venus inconclusive (no result: Marburg entry inh, LASV entry inh)
O=C(Cn1nc2ccccc2n1)N1CCOc2ccc(CN3CCc4sccc4C3)cc2C1	none (no result: Marburg entry inh, LASV entry inh)
CNc1ccc(/C=C2\C=Cc3ccccc32)cc1OC	none (no result: Marburg entry inh, LASV entry inh)
Cc1cc(N)c2ccccc2[n+]1CCCCCCCCCC[n+]1c(C)cc(N)c2ccccc21	Marburg entry inh 10µM, Vaccinia Venus inconclusive, LASV entry inh inconclusive
COc1cccc(C(=O)C2CCCN(Cc3ccc(OC)c(Cn4cncn4)c3)C2)c1 (stereo not given)	Marburg entry inh inconclusive, Vaccinia mCherry inconclusive
Cc1cc(C)cc(N2Cc3ccccc3C2)c1	none (no result: LASV entry inh)
